Reference: PubChem BioAssay (Tox21)
Records with an inconclusive call do not appear. Calls of active or inactive are those of the source. Unless noted, calls follow the shape of the dose curve; as a rule, active = well fitted curve in the direction sought with a large enough effect in the repeat runs; inconclusive = weak or mixed curves; inactive = no such curve, though single readings can be large; an effect the other way counts as inactive or inconclusive.

Legend:
[1] = qHTS assay to identify small molecule antagonists of the androgen receptor (AR) signaling pathway using the MDA cell line in the presence of 0.5 nM R1881 - cell viability counter screen (AID 1259242); also: nearly all actives have a fitted effect of over 45% in size
Summary of the method: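 qHTS format. MDA-kb2 (MMTV-luc, AR/GR responsive) + cpd + 0.5 nM R1881 final, 16 hr 37C/0% CO2 → CellTiter-Fluor 30 min → fluorescence intensity.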

[2] = biological target: Estrogen receptor (Homo sapiens) (UniProt P03372); experiment: qHTS assay to identify small molecule antagonists of the estrogen receptor alpha (ER-alpha) signaling pathway using the BG1 cell line in the presence of 0.1 nM 17-beta-estradiol (AID 1259244); also: nearly all actives have a fitted effect of over 50% in size
Sequence of Estrogen receptor (Homo sapiens) (P03372 whole entry, looked up): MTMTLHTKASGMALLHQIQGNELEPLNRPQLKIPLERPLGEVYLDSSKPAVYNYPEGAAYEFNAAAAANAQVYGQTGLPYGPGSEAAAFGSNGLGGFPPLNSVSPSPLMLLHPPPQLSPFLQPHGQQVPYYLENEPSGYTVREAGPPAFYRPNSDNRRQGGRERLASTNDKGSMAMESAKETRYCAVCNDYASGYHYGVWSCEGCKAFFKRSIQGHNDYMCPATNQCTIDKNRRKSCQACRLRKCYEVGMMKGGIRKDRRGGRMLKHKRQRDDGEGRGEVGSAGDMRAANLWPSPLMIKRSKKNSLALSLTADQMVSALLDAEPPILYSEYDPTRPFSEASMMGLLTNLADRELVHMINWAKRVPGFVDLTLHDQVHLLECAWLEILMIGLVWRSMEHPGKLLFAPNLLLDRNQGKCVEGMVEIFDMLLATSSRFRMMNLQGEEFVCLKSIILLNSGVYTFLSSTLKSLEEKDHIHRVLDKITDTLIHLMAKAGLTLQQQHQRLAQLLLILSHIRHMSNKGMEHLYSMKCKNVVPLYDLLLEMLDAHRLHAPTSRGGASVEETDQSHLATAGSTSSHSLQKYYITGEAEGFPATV
Summary of the method: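 Reporter is a stably transfected luciferase under four estrogen responsive elements in VM7Luc4E2 cells expressing native full-length ER-alpha; inhibition of 0.1 nM (final) 17beta-estradiol-driven signal over 22 h is read by luminescence.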

[3] = qHTS assay to identify small molecule HDAC inhibitors (AID 1259364);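 also: wild-type HCT-116 cells with endogenous class I/II HDAC activity; top concentration of the series differs between compounds; nearly all actives have a fitted effect of over 45% in size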
Summary of the method: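 Quantitative high-throughput format: overnight-seeded HCT-116 cells got compounds for 2 hr at 37C; HDAC-Glo I/II reagent added, 30 min RT, luminescence measured.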

[4] = qHTS assay to identify small molecule HDAC inhibitors - cell viability counter screen (AID 1259365); also: series mostly up to about 92 µM; nearly all actives have a fitted effect of over 50% in size
Summary of the method: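 Wild-type HCT-116 cells, 1,500/well, cultured overnight, then compound-treated 2 h at 37 C. Viability measured as ATP luminescence with CellTiter-Glo after 30 min at room temperature.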

[5] = qHTS assay to identify small molecule agonists of the sonic hedgehog signaling (Shh) pathway - cell viability counter screen (AID 1259366); also: nearly all actives have a fitted effect of over 50% in size
Summary of the method: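 NIH/3T3-derived Gli1-Luc reporter cells, 2,000 per well, received compound after 4 h and were treated about 23 h at 37C. Viability measured in the same wells by CellTiter-Fluor fluorescence after 1 h.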

[6] = qHTS assay to identify small molecule antagonists of the sonic hedgehog signaling (Shh) pathway - cell viability counter screen (AID 1259367); also: nearly all actives have a fitted effect of over 55% in size
Summary of the method: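 Fluorescence read-out (CellTiter-Fluor, 1 hr at 37C) taken after 23 hr compound treatment of 3T3 Gli1-Luc cells stimulated with conditioned medium. Cells were seeded at 2,000 per well and pre-incubated 4 hr.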

[7] = qHTS assay to identify small molecule agonists of the sonic hedgehog signaling (Shh) pathway (AID 1259368; calls by dose curve;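 also: NIH/3T3-derived 3T3Gli1-Luc cells carrying a stable Gli1-driven firefly luciferase reporter; series mostly up to about 92 µM; nearly all actives have a fitted effect of over 15% in size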)
Summary of the method: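 Quantitative high-throughput format using a Gli1-driven firefly luciferase reporter line derived from NIH/3T3 cells. After a 24 hr compound treatment at 37 C and 5% CO2, luminescence reported Gli1 response element activity.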

[8] = biological target: Estrogen receptor beta (Homo sapiens) (UniProt Q92731); experiment: qHTS assay to identify small molecule agonists of the estrogen receptor beta (ER-beta) signaling pathway (AID 1259377; active = well fitted activation curve with a large enough effect in the signal ratio in the repeat runs, not every such curve was filed as active; the % refers to the signal ratio)
Sequence of Estrogen receptor beta (Homo sapiens) (Q92731 whole entry, looked up): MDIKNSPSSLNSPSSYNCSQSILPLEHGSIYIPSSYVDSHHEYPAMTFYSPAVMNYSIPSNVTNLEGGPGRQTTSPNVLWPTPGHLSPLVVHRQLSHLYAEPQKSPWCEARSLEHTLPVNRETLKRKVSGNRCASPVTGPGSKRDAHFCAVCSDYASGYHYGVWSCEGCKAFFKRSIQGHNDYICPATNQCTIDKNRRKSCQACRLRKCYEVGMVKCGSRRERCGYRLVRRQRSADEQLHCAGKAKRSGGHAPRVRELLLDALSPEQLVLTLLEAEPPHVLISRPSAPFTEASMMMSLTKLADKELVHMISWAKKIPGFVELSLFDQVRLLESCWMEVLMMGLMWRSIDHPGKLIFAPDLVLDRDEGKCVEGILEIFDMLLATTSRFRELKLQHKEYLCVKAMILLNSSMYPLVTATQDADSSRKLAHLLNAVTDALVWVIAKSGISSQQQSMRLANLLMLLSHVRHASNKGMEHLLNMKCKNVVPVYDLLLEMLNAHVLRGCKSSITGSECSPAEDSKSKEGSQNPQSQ
Summary of the method: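 ER-beta-UAS-bla HEK293T cells in medium with 2% charcoal-stripped FBS were exposed to compounds for 16 h at 37C. Beta-lactamase reporter activity was read as fluorescence after 2 h with LiveBLAzer B/G FRET substrate at room temperature.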

[9] = biological target: Estrogen receptor beta (Homo sapiens) (UniProt Q92731); experiment: qHTS assay to identify small molecule antagonists of the estrogen receptor beta (ER-beta) signaling pathway (AID 1259378; active = well fitted inhibition curve with a large enough effect in the signal ratio in the repeat runs, not every such curve was filed as active; the % refers to the signal ratio)
Summary of the method: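 ER-beta-UAS-bla HEK293T cells in 2% charcoal-stripped FBS medium treated with compound plus 1nM final 17-beta-estradiol for 16 hr at 37C. Beta-lactamase reporter read by FRET substrate fluorescence after 2 hours at room temperature.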

[10] = qHTS assay to identify small molecule agonists of the androgen receptor (AR) signaling pathway in the presence of an antagonist - cell viability counter screen (AID 1259379);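 also: MDA-kb2 human breast cancer cells carrying an MMTV luciferase reporter; series mostly up to about 92 µM; nearly all actives have a fitted effect of over 25% in size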
Summary of the method: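 Nilutamide-containing (3.0uM final) MDA-kb2 cultures, 3,000 cells/well, were treated with compounds across 15 concentrations. After 16 hr at 37C with no CO2, cell viability was determined by CellTiter-Fluor fluorescence in the luciferase assay wells.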

[11] = qHTS assay to identify small molecule antagonists of the estrogen receptor beta (ER-beta) signaling pathway - cell viability counter screen (AID 1259382); also: series mostly up to about 92 µM; nearly all actives have a fitted effect of over 55% in size
Summary of the method: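 Viability is scored by CellTiter-Glo luminescence (30 min, room temperature) in ER-beta-UAS-bla HEK293T wells already read for reporter fluorescence. Compound exposure lasts 16 hr at 37C alongside 1nM 17-beta-estradiol in charcoal-stripped serum medium.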

[12] = biological target: Estrogen receptor (Homo sapiens) (UniProt P03372); experiment: qHTS assay to identify small molecule agonists of the estrogen receptor alpha (ER-alpha) signaling pathway in the presence of an antagonist (AID 1259383; calls by dose curve; also: top concentration of the series differs between compounds; nearly all actives have a fitted effect of over 15% in size)
Summary of the method: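 Readout was ERE-driven luciferase luminescence in VM7Luc4E2 cells, which express full-length ER-alpha endogenously. Compounds were tested at 15 concentrations for 22hr alongside 10.0nM ICI-182,780 (final concentration).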

[13] = biological target: Thyrotropin receptor (Homo sapiens) (UniProt P16473); experiment: qHTS assay to identify small molecule antagonists of the thyroid stimulating hormone receptor (TSHR) signaling pathway (AID 1259385; calls by dose curve; also: nearly all actives have a fitted effect of over 20% in size)
Sequence of Thyrotropin receptor (Homo sapiens) (P16473 whole entry, looked up): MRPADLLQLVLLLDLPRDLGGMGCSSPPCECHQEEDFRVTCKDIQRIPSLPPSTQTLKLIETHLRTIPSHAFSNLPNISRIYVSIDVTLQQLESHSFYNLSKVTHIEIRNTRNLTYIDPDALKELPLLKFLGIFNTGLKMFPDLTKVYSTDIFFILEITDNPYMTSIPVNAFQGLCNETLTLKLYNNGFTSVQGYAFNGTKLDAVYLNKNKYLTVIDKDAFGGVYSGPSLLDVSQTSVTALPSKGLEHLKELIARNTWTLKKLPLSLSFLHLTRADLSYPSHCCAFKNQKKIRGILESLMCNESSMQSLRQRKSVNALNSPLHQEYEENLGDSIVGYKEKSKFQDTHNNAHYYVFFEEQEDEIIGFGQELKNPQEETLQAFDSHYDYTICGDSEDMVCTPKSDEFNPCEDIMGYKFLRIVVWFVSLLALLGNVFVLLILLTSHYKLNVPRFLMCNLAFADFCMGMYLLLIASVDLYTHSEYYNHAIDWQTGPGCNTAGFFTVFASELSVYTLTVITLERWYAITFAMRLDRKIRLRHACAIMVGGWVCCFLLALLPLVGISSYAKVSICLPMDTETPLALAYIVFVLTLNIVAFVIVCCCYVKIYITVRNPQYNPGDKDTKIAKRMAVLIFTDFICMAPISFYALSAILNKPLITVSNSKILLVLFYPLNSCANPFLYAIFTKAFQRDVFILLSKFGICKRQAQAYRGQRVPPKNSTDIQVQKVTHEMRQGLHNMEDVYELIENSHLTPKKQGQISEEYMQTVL
Summary of the method: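 TSHR-HEK293 cells (800/well) plated 18 h, then compounds with Ro20-1724 and TSH at 1.5 ng/mL final, 30 min at room temperature. cAMP quantified by HTRF (cAMP-d2/anti-cAMP-cryptate, 1 h); 15 concentrations in triplicate.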

[14] = qHTS assay to identify small molecule agonists of the estrogen receptor alpha (ER-alpha) signaling pathway in the presence of an antagonist - cell viability counter screen (AID 1259386);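 also: series mostly up to about 92 µM; cells exposed to compounds for 22 h at 37 °C before the viability read; nearly all actives have a fitted effect of over 30% in size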
Summary of the method: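 In this counter screen, compound effects on VM7Luc4E2 viability were tested in the presence of the antagonist ICI-182,780 at 10.0nM final. Compounds were dosed at 15 concentrations, exposure lasted 22hr, and the CellTiter-Fluor signal was read.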

[15] = qHTS assay to identify small molecule antagonists of the sonic hedgehog signaling (Shh) pathway (AID 1259369; calls by dose curve; also: nearly all actives have a fitted effect of over 45% in size)
Summary of the method: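 Stable Gli1-Luc reporter NIH/3T3 clone; quantitative HTS in stimulated mode with conditioned medium. Luminescence measured after 24hr compound treatment at 37 C.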

[16] = qHTS assay to identify small molecule agonists of the estrogen receptor beta (ER-beta) signaling pathway - cell viability counter screen (AID 1259380); also: nearly all actives have a fitted effect of over 30% in size
Summary of the method: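 Steps: plate ER-beta-UAS-bla HEK293T cells, rest 6 hr; add compounds in DMSO; incubate 16 hr at 37C, 5% CO2; add FRET substrate 2 hr; add CellTiter-Glo, wait 30 min at room temperature; read luminescence.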

[17] = qHTS assay to identify small molecule agonists or antagonists of the thyroid stimulating hormone receptor (TSHR) signaling pathway - wild type cell line counter screen (AID 1259384; calls by dose curve)
Summary of the method: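 Wild-type Hek293 cells, 800/well, 18 h at 37C, then compound with Ro20-1724 for 30 min RT. cAMP by HTRF (cAMP-d2/anti-cAMP cryptate), 1 h RT, fluorescence read. 15 concentrations, triplicates.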

Measured: Potency

CCN(CC)c1nc(C)cc(OP(=S)(OC)OC)n1
inactive: [1] | [2] | [3] | [4] | [5] | [6] | [7] | [8] | [9] | [10] | [11] | [12] | [13] | [14]

C[N+](=O)[O-]
inactive: [1] | [2] | [3] | [4] | [5] | [6] | [7] | [15] | [10] | [16] | [11] | [12] | [17] | [14]

O=S(=O)(O)C(F)(F)C(F)(F)C(F)(F)C(F)(F)C(F)(F)C(F)(F)F
inactive: [1] | [2] | [3] | [4] | [5] | [6] | [7] | [15] | [10] | [16] | [11] | [12] | [17] | [13] | [14]

CCC1(c2ccccc2)C(=O)N=C(O)NC1=O (stereo unspecified)
inactive: [1] | [2] | [3] | [5] | [6] | [7] | [15] | [9] | [10] | [16] | [11] | [12] | [17] | [13] | [14]

[Cl][Sn]([Cl])([Cl])[Cl]
inactive: [1] | [2] | [3] | [4] | [5] | [6] | [7] | [15] | [10] | [16] | [11] | [14]

CCCCOC(=O)[C@@H](C)Oc1ccc(Oc2ccc(C#N)cc2F)cc1
inactive: [1] | [2] | [3] | [4] | [5] | [6] | [7] | [8] | [9] | [10] | [16] | [11] | [12] | [17] | [14]

ClC(Cl)Br
inactive: [1] | [2] | [3] | [4] | [5] | [6] | [7] | [15] | [10] | [16] | [11] | [17] | [14]

C(CCOCC1CO1)COCC1CO1 (stereo unspecified)
inactive: [1] | [2] | [3] | [4] | [5] | [6] | [7] | [10] | [16] | [11] | [17] | [13] | [14]
